# PubChem BioAssay AID2073 (Sanford-Burnham Center for Chemical Genomics, 2009)
# “And” between values parts separate entries of the source, which are not always exact repeats. Identical values can stand only once. Hit rate of the full screen: of about 290,000 compounds, about 570 (0.2%) were called active. Roughly 1% stayed inconclusive and do not appear here. No stated cut-off is given here; in the data, active means inhibition mostly above about 51% (no sharp cut-off); inconclusive means no clear call, values can overlap the other calls; inactive means mostly below about 53%. This excerpt belongs to a sample that is enriched for actives.
# Target: Voltage-dependent N-type calcium channel subunit alpha-1B (Homo sapiens) (UniProt Q00975)
# Assay: disruptors of CaV2.2 binding to Mint1 – biochemical, HTRF (AID 2073)
# Conditions: HTRF protein-protein interaction, Mint1-CaV2.2, at 20 µM, stronger effect = higher value
# [1] = measured here: average of repeat tests
# Voltage-dependent N-type calcium channel subunit alpha-1B (Homo sapiens), sequence (Q00975 whole entry, looked up): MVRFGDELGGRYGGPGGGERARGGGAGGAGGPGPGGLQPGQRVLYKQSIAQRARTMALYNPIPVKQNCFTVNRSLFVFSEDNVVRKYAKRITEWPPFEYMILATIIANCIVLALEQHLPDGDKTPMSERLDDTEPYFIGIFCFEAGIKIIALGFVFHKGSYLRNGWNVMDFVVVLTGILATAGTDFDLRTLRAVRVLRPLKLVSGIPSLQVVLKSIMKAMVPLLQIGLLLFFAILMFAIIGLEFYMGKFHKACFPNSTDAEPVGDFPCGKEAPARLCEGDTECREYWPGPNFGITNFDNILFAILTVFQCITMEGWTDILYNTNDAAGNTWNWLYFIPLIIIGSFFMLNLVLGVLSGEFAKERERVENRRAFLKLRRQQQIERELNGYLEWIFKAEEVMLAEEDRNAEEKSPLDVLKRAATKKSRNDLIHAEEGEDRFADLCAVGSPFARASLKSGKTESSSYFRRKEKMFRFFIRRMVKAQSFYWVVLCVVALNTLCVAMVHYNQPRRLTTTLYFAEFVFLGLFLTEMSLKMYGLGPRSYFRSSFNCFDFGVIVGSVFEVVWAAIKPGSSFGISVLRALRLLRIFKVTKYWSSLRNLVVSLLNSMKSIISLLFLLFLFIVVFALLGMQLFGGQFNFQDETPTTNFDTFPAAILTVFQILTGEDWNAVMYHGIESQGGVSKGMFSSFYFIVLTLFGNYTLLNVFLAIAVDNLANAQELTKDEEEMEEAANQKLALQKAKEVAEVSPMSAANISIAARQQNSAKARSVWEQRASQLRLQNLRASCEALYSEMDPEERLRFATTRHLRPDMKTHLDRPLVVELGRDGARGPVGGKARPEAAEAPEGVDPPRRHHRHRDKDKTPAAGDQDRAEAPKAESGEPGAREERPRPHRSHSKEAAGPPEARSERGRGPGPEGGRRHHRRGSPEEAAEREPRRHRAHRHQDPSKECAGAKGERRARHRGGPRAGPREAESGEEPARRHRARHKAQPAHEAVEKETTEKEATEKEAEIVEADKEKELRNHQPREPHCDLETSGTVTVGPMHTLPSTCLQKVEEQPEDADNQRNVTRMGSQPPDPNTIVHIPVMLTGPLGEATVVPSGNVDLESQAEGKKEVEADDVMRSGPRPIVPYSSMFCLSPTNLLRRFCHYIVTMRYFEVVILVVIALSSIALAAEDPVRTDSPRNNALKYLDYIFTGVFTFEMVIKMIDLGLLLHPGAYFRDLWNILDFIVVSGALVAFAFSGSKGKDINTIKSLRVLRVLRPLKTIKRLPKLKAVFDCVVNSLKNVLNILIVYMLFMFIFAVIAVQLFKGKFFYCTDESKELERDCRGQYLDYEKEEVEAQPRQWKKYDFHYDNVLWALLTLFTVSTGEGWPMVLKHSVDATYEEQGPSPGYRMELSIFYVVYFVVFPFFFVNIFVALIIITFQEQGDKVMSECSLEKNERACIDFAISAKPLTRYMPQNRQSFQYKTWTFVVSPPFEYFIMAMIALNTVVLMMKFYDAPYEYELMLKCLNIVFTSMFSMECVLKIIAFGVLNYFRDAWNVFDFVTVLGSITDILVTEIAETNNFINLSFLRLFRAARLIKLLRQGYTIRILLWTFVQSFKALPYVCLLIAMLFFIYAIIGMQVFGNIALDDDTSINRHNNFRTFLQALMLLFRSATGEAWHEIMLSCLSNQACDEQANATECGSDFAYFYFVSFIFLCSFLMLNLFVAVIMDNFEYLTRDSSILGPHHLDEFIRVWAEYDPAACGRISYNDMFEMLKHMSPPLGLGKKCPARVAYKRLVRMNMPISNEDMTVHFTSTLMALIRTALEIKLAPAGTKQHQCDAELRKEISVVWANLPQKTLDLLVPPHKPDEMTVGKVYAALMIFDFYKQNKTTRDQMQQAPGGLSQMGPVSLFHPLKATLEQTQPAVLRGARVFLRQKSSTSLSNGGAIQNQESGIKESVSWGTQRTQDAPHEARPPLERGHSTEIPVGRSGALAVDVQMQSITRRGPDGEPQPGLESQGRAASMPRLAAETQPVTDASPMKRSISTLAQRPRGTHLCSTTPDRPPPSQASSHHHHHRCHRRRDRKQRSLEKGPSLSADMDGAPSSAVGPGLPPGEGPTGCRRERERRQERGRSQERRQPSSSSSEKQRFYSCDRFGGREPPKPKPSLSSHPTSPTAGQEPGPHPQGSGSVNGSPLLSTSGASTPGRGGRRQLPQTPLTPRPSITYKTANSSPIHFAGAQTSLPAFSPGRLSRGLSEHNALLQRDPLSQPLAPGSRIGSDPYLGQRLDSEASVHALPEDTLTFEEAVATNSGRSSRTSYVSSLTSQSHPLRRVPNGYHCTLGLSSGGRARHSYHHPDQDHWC
SMILES,inhibition,inhibition [1] [%]
Cc1ccc(-c2cc(-c3ccco3)c3c(N)c(C(=O)NN)oc3n2)cc1,55.5% (inactive),31.3
CCOC(=O)c1sc2nc3c(SCCC#N)cc(C(=O)c4cc(F)ccc4O)cn3c(=O)c2c1C,43.6% (inactive),–
CCc1ccccc1NS(=O)(=O)c1cccc2nsnc12,4.2% (inactive),–
O=C(CN1CCCCCC1=O)N1CCN(S(=O)(=O)c2cccs2)CC1,14.5% (inactive),–
Cc1cccc(C(=O)O)c1NC(=O)Cc1cccc2ccccc12,9.3% (inactive),–
Nc1nc(O)c(N=Nc2ccc(S(N)(=O)=O)cc2)c(=O)[nH]1,50% (active),–
COc1cc(/C=C/c2ccc3c(Br)cc(Br)c(O)c3n2)ccc1O,56.6% (active),–
Nc1nonc1-n1nnc(C(=O)N/N=C/c2ccc(F)cc2)c1-c1cccs1,4.3% (inactive),–
CSc1cccc(NC(=O)c2cc(S(=O)(=O)N3CCCC3)cn2C)c1,8.5% (inactive),–
Cc1cc(C(=O)COc2cccnc2[N+](=O)[O-])c(C)n1Cc1cccs1,34% (inactive),–
CC(=O)Nc1ccc(C(=O)Nc2ccc(S(=O)(=O)N3CCOCC3)cc2)cc1,-1.1% (inactive),–
COCCn1c(=NC(=O)c2cc(Cl)sc2Cl)sc2cc(S(N)(=O)=O)ccc21,38.7% (inactive),–
COc1ccccc1N1CCN(C(=O)C2CCN(C(=O)c3cccc(Cl)c3)CC2)CC1,6.4% (inactive),–
CCc1nn2c(=O)cc(COc3ccc(/C=C4\C(=N)N5N=C(C)SC5=NC4=O)cc3)nc2s1,60% (active),–
CCCCCCC(=O)N(O)C1CC(=O)N(c2ccc(C)cc2)C1=O (stereo unspecified),12.5% (inactive),–
CC(C)CCN1C(Nc2ccccc2)=NC[C@@H]1C,2.7% (inactive),–
O=[N+]([O-])c1cc(Cl)ccc1N1CCCC1,-1.5% (inactive),–
Cc1ccc(N=CC=C2OC(C)(C)C(C)(C)O2)cc1,1.3% (inactive),–
O=C(c1ccco1)C(O)c1ccco1 (stereo unspecified),16.7% (inactive),–
Cc1ccc2cc(CN(C(=O)c3cccs3)c3ccccc3)c(=O)[nH]c2c1,4.6% (inactive),–
COc1cc2c(cc1NC(=S)NC(=O)/C=C/c1ccc(OC)c(OC)c1)oc1ccccc12,14.5% (inactive),–
CCNc1ccc(Br)cc(C(=O)/C=C/c2ccc(Cl)cc2Cl)c1=O,23.6% (inactive),–
Cc1ccc(-c2nc(CN(C)C3CCOC3)c(C)o2)s1 (stereo unspecified),7.1% (inactive),–
CCOC(=O)c1c(NC(=O)CN2CCN(C(=O)c3ccco3)CC2)sc(C(N)=O)c1C,0% (inactive),–

SMILES,inhibition,inhibition [1] [%]
CCC(C)/C(C)=N/NC(=O)CSc1nc2ccccc2[nH]1 (stereo unspecified),-5.4% (inactive),–
NC(=O)c1ccc2c(=O)n3c(-c4cc(Cl)c(N)c(Cl)c4)csc3nc2c1,-27% (inactive),–
CCc1ccc(C(=O)NNc2ccc(Cl)cc2)cc1,-10.8% (inactive),–
CCS(=O)(=O)N1CCCC(C(=O)N2CCc3ccccc3C2)C1 (stereo unspecified),0% (inactive),–
c1ccc2c(c1)nc(NCCN1CCOCC1)c1nncn12,6.6% (inactive),–
O=C(Nc1ccc(N2CCOCC2)cc1)Nc1ccc2nc(-c3ccco3)c(-c3ccco3)nc2c1,48.8% (inactive),–
O=C(Nc1ccccc1C(=O)O)c1ccc2c(c1)C(=O)N(c1cccc([N+](=O)[O-])c1)C2=O,11.2% (inactive),–
COCCn1c(C)cc(C(=O)COc2cccnc2[N+](=O)[O-])c1C,-4% (inactive),–
O=C(NC(=S)Nc1cccc(S(=O)(=O)NC2=NCCC2)c1)c1cc(-c2ccco2)nc2ccccc12,61% (inactive),23.6
CC1=CC(=O)c2c(O)ccc(O)c2C1=O,85.1% (active),–
O=C(Nc1cccc(S(=O)(=O)N2CCCCC2)c1)c1c2c(nc3ccccc13)CCN(Cc1ccccc1)C2,40.8% (inactive),–
COc1ccc(N2C(=O)N(Cc3ccc(C)cc3)c3ccccc3S2(=O)=O)cc1,5.3% (inactive),–
N#C/C(=C/c1ccc(N2CCOCC2)o1)c1ccc(Cl)cc1,51.9% (active),–
N#CC1(C#N)[C@@H](C(=O)C23CC4CC(CC(C4)C2)C3)C12CCOCC2,0% (inactive),–
O=C(O)CSC(C(=O)Nc1ccc(Br)cc1)c1ccc(Cl)cc1 (stereo unspecified),9.9% (inactive),–
Cc1ccc(NC(=O)Cn2nnc(C(=O)NCc3ccc4c(c3)OCO4)c2N)cc1,9.7% (inactive),–
Cc1ccc(NC(=O)CN2C(=O)S/C(=C/c3ccc(-c4cccc(C(=O)O)c4)o3)C2=O)cc1,62.3% (active),–
CCCOc1ccc(/C=C2\SC(N)=NC2=O)cc1OC,-3% (inactive),–
COCCCN1C(=O)C(=O)/C(=C(/O)c2ccc(S(=O)(=O)N3CCCCC3)cc2)C1c1ccc(O)cc1 (stereo unspecified),2% (inactive),–
Cc1cc(N)n2nc(C(F)(F)F)nc2n1,-3.1% (inactive),–
Cc1cccc(N/N=C2/COC(C)(C)CC2=O)c1,4.2% (inactive),–
Cc1cc(C)c(NC(=O)CN2CCN(c3ccccn3)CC2)c(C)c1,-1.2% (inactive),–
Cc1cc(OCC(O)CN2CCCC2)ccc1C(C)C (stereo unspecified),-5.6% (inactive),–
COc1ccc(N2Cc3ccc(C(=O)N/N=C\c4ccc(O)cc4O)cc3C2)cc1,68.9% (inactive),29.4

SMILES,inhibition,inhibition [1] [%]
O=C1C2C3C=CC(C3)C2C(=O)N1c1n[nH]c(-c2ccccc2)n1 (stereo unspecified),11% (inactive),–
COc1cc(OC)c(NC(=O)c2ccc3c(SCC(=O)O)c4c(nc3c2)CCCC4)cc1Cl,44.9% (inactive),–
NS(=O)(=O)c1ccc(NC(=O)COC(=O)c2cnccn2)cc1,51.2% (active),–
Cc1ccc2c(Cl)cc(Cl)c(OCC(=O)NC(=O)NCc3ccco3)c2n1,17.4% (inactive),–
O=C1c2ccccc2C(=O)N1OCc1c(F)cccc1Cl,16.6% (inactive),–
Cc1c(Cl)sn(-c2ccc(Cl)cc2)c1=O,79.2% (active),–
C/C(=N\NC(=O)c1cccs1)c1ccc(C(=O)O)s1,12.5% (inactive),–
Fc1ccccc1Nc1nc2c(s1)CCc1ccccc1-2,94.8% (active),–
FC(F)(F)c1ccccc1Nc1nccs1,-8.5% (inactive),–
Cc1ccc(N2CCN(C(=S)Nc3ccccc3C)CC2)cc1,-9.9% (inactive),–
O=C1C(Cl)=C(NC(=O)c2ccccc2)C(=O)C(Cl)=C1NC(=O)c1ccccc1,81.8% (active),–
O=C(OC1CCCCC1)c1ccc2c(c1)C1C=CCC1C(C(=O)O)N2 (stereo unspecified),74.8% (active),–
O=C(CCl)Nc1nc(-c2ccco2)c(-c2ccco2)s1,66% (active),–
Cn1cccc1C(C#N)(CC#N)c1cccc(F)c1C#N (stereo unspecified),14.3% (inactive),–
O=Cc1cccn1-c1cccnc1,8.9% (inactive),–
Cc1ccc(NC2SC(=O)N(CC(=O)O)C2=O)cc1 (stereo unspecified),-7.4% (inactive),–
CCCCc1ccc(-c2csc(/C(C#N)=C/c3ccco3)n2)cc1,49.9% (inactive),–
CCOC(=O)c1sc(NC(=O)CN2C(=O)NC3(CC(C)CC(C)(C)C3)C2=O)c(C(=O)OCC)c1C (stereo unspecified),13.6% (inactive),–
Cc1nc(C)c(C(=O)Nc2ncc([N+](=O)[O-])s2)o1,33.7% (inactive),–
COc1cc(C2CC(=O)N3CN(c4ccccc4C)CSC3=C2C#N)cc(OC)c1OC (stereo unspecified),90.6% (inactive),32.6
COc1cccc(NC(=O)c2ccc(-c3ccccc3[N+](=O)[O-])o2)c1,52.1% (inactive),1.4
CCCCOC(=O)/C(=C/C=C/c1ccccc1)NC(=O)c1ccccc1,7.4% (inactive),–
O=S(=O)(Nc1cc(Sc2cccc3cccnc23)c(O)c2ccccc12)c1ccccc1,69.2% (active),–
CC(=O)Nc1cc2c3c(c1)CCN3C(=O)CC2,0.4% (inactive),–

SMILES,inhibition,inhibition [1] [%]
Cc1oc(-c2ccccc2Cl)nc1CS(=O)CC(=O)NCc1ccco1 (stereo unspecified),19.1% (inactive),–
COc1cc(OC)c(C2C(C#N)=C(C)NC(C)=C2C#N)c(C(=O)O)c1,-3.5% (inactive),–
O=C(O/N=C(\c1ccccc1)c1ccncc1)c1ccccc1F,-7.6% (inactive),–
O=c1[nH]c(C2CCCN(S(=O)(=O)c3ccc(F)cc3)C2)nc2c1nnn2Cc1ccccc1 (stereo unspecified),-1% (inactive),–
O=C1CC(c2ccco2)Cc2nc(Nc3nc(-c4ccccc4)c4ccccc4n3)ncc21 (stereo unspecified),52.4% (active),–
CN(c1ccccc1)c1ccc(/C=C(\CCC(=O)O)c2nc3ccccc3s2)cc1[N+](=O)[O-],54.7% (active),–
C[C@H]1[C@H](C)CC[C@]2(C(=O)O)CC[C@]3(C)C(=CC[C@@H]4[C@@]5(C)CC[C@H](O)C(C)(C)[C@@H]5CC[C@]43C)[C@H]12,41.1% (inactive),–
Cc1cc(C2=NNC(=NC3CC3)SC2)c(C)n1Cc1ccco1,26.3% (inactive),–
NS(=O)(=O)c1ccc(NCc2c(F)cccc2Cl)cc1,-1.1% (inactive),–
O=c1cc2oc3cc(O)c(O)cc3c(-c3ccccc3O)c-2cc1O,68.3% (active),–
CCOC(=O)C1=C(Cc2ccc(Cl)cc2)C(=O)c2ccccc2C1=O,66.8% (inactive),19.3
COc1cc(C2c3c([nH]c(=O)[nH]c3=O)Nc3ccc4ccccc4c32)ccc1O (stereo unspecified),-1.1% (inactive),–
O=C(O)Cn1c(O)c(C=Nc2ccccc2)sc1=S,-17.7% (inactive) and -1.2% (inactive),–
CCOC(=O)c1nc2sc3c(c2c(=O)[nH]1)CCCC3,29.6% (inactive) and 12.3% (inactive),–
Nc1c(C(=O)N/N=C/c2cccnc2)oc2nc(-c3ccco3)cc(-c3ccco3)c12,44.8% (inactive),–
COc1cc(C2c3c([nH]c(=O)[nH]c3=O)Nc3ccc4ccccc4c32)cc(OC)c1OC (stereo unspecified),82.8% (active),–
O=C(O)C(O)c1ccco1 (stereo unspecified),65.3% (active),–
CCc1cccc(CC)c1NC(=O)c1cccc(N)c1,2.5% (inactive),–
COc1cccc(C2CC(=O)N3CN(c4ccccc4F)CSC3=C2C#N)c1 (stereo unspecified),75.5% (inactive),31
O=c1[nH]c2ccccc2c2nc3ccccn3c12,23.2% (inactive),–
COc1ccc(OC)c(C(=O)NC(CC(N)=O)c2ccc(NCC3CC3)c([N+](=O)[O-])c2)c1 (stereo unspecified),-4.2% (inactive),–
NC1=NC[C@@H](Cc2ccc(O)cc2)N1CCc1cccc(F)c1,16.7% (inactive),–
